Compounds with a hit are over-represented: about 1.2% of the library has one in this group of screens.
Mtb BioA inh: inhibitors of Mycobacterium tuberculosis BioA enzyme. purified M. tuberculosis BioA enzyme, plate reader. inhibition, % at 9.99 µM. 0.096% of 360,000 active; in the data active = inhibition above about 40%
PrP UTR inh: inhibition of PrP 5' UTR reporter expression | inhibition, % (test concentration not listed) | AID 488862 | cell-based PrP 5' UTR mRNA reporter, plate reader | 0.35% of 340,000 active; in the data active = inhibition above about 52%; also: 0 = median of the neutral control wells
Y pestis TopoI: inhibitors of Yersinia pestis topoisomerase I | Y. pestis Topo-I cleavage product accumulation, plate reader | 0.064% of 360,000 active | activity, % at 10 µM; in the data active = activity above about 50%, passing the limit was not always enough
FadD28 FP inh: blocks FadD28 binding to the bisubstrate probe. fluorescence polarization. inhibition, % at 12.5 µM. 0.22% of 360,000 active; in the data active = inhibition above about 8.5%, passing the limit was not always enough
TcdB inh: inhibitors of Clostridioides difficile toxin B glycohydrolase. TcdB glycohydrolase enzymatic assay, plate reader. inhibition, % at 9.99 µM. 0.24% of 350,000 active; in the data active = inhibition above about 10%
PfHsp40 rescue: rescue of PfHsp40-mediated yeast toxicity; S. cerevisiae expressing PfHsp40, growth rescue, ATP luminescence; growth rescue, % at 12.5 µM; 0.68% of 340,000 active; AID 504582; in the data active = growth rescue above about 28%, passing the limit was not always enough;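 also: yeast W303a lacking pdr1 and pdr3 grown in galactose medium; growth measured after three days at 30 °C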
PrP UTR cherry: prion 5' UTR mRNA inhibition, cherry-pick retest; cell-based prion protein 5' UTR reporter, plate reader; 48% of 1,100 active; inhibition, % at 2.5 µM; shares compounds with PrP UTR inh; AID 504592; in the data active = inhibition above about 54%
Starred values were filed as active, the others as inactive; ? = inconclusive; nt = no result given.

SMILES | Mtb BioA inh | PrP UTR inh | Y pestis TopoI | FadD28 FP inh | TcdB inh | PfHsp40 rescue | PrP UTR cherry
C=C1C(=O)O[C@@H]2C[C@@H](C)[C@@H]3C=CC(=O)[C@@]3(C)[C@@H](OC(=O)CC(=O)O[C@H]3[C@@H]4C(=C)C(=O)O[C@@H]4C[C@@H](C)[C@@H]4C=CC(=O)[C@]43C)[C@H]12 | -1 | 95* | 4 | -4 | 0 | 0 | 98*
CO[C@H]1CN(C)C(=O)c2cc(NS(=O)(=O)c3cn(C)cn3)ccc2OC[C@H](C)N(Cc2cccc(F)c2)C[C@@H]1C | 7 | nt | nt | nt | 1 | nt | nt
Cc1noc(C)c1S(=O)(=O)N(C)C[C@H]1OCCCC[C@@H](C)Oc2ccc(NC(=O)CCC(F)(F)F)cc2C(=O)N([C@@H](C)CO)C[C@@H]1C | -2 | nt | nt | nt | nt | nt | nt
CSc1ccc(CN(C)C(C)C(=O)Nc2ccc(F)c(F)c2F)cc1 (stereo not given) | nt | 53* | 29 | -1 | 1 | 1 | -1
O=C1CC(c2ccccc2)C(C(=O)O)N1 (stereo not given) | 0 | -16 | 2 | -3 | 2 | -2 | nt
O=C(C[C@H]1CC[C@H]2[C@@H](COC[C@H](O)CN2S(=O)(=O)c2ccc(F)cc2)O1)NCC1CCCCC1 | 1 | nt | nt | nt | 0 | nt | nt
Cc1n[nH]c(C)c1S(=O)(=O)N1CCCC(C(=O)NCc2ccc(F)cc2)C1 (stereo not given) | nt | 84* | -12 | -3 | -2 | 1 | 3
Cc1cc(N)n2ncc(-c3ccccc3)c2n1 | 0 | -132 | -5 | 1 | nt | 1 | nt
CCOC(=O)N1CCC(Nc2c(-c3ccc(C)c(C)c3)c(=O)c2=O)CC1 | 0 | 73* | 1 | -3 | nt | -1 | -8
CCOC(=O)c1cnc(Nc2nc3ccccc3o2)nc1C | 0 | 65* | 3 | 0 | nt | -3 | 70*
O=C(c1ccccn1)N1CC(=O)N2[C@@H](CO)[C@@H](c3ccc(C#CCc4ccccc4)cc3)[C@@H]2C1 | nt | nt | nt | nt | 1 | nt | nt
C[C@H]1CN([C@@H](C)CO)S(=O)(=O)c2ccc(C#Cc3ccc(F)cc3)cc2O[C@@H]1CN(C)C(=O)c1ccccn1 | 1 | nt | nt | nt | 2 | nt | nt
O=C(CSc1ncnc2ccccc12)Nc1cccc(S(=O)(=O)N2CCCC2)c1 | -1 | 85* | 2 | -1 | 0 | 0 | -11
C[C@@H](NC(=O)C[C@@H]1CC[C@H](NC(=O)Nc2ccc3c(c2)OCO3)[C@@H](CO)O1)c1ccccc1 | 4 | nt | nt | nt | -2 | nt | nt
CCOC(=O)c1ccc(NC(=O)COc2ccccc2CNCCO)cc1 | nt | 74* | 3 | -2 | 0 | -1 | 2
Cc1nc(-c2ccc(NC(=O)c3ccco3)cc2)cs1 | 1 | 78* | 0 | -6 | 1 | -3 | 77*
COCC(=O)N1[C@H](CO)[C@@H](c2ccccc2)C12CN(C(=O)NC1CCCC1)C2 | nt | nt | nt | nt | 0 | nt | nt
CN1C(=O)c2cc(NC(=O)c3ccc(C(F)(F)F)cc3)ccc2OC[C@@H]2O[C@H](CC(=O)O)CC[C@@H]21 | -3 | nt | nt | nt | -1 | nt | nt
CC(C)(C)c1ccc(C(=O)O/N=C(\N)c2ccccn2)cc1 | -1 | 77* | 16 | -3 | 1 | 0 | 75*
Cc1cc(C)c(NC(=O)COC(=O)c2cccc3c2C(=O)c2ccccc2C3=O)c(C)c1 | nt | -2 | 2 | -1 | nt | 1 | nt
OCCN1CCN(CC/C=C2/c3ccccc3Sc3ccc(Cl)cc32)CC1 | 3 | 82* | 7 | -5 | 6 | 0 | -19
CCOc1ccc(C(=O)NC(=S)Nc2cccc(S(=O)(=O)NC3=NCCC3)c2)cc1 | nt | 54* | 38 | -1 | 1 | 0 | ?
COC(=O)c1ccc(CCc2cc(O)c(Br)cc2O)cc1 | nt | 87* | -9 | 0 | -16 | 0 | -29
CS(=O)(=O)Nc1ccc2c(c1)[C@H]1C[C@@H](CC(=O)NCc3ccccn3)O[C@@H](CO)[C@H]1O2 | -1 | nt | nt | nt | 1 | nt | nt
Cc1ccc(C(=O)C[n+]2ccccc2)cc1 | -1 | 64* | 6 | -3 | 1 | 0 | -7
SMILES | Mtb BioA inh | PrP UTR inh | Y pestis TopoI | FadD28 FP inh | TcdB inh | PfHsp40 rescue | PrP UTR cherry
CC1(C)CCC[C@@]2(C)CC=C(C(=O)O)[C@@H]3C[C@]312 | -2 | -11 | -3 | 9.1* | 0 | -1 | nt
O=C(Cc1ccccc1)N1CC2(C1)[C@H](c1ccccc1)[C@@H](CO)N2S(=O)(=O)Cc1ccccc1 | nt | nt | nt | nt | 0 | nt | nt
CCOc1ccc2c(c1)C(C)=CC(C)(C)N2S(=O)(=O)c1ccc(F)cc1 | -3 | 14 | 8 | 0 | 0 | 0 | nt
COc1cc(C(=O)N2CCN(c3cc(Cl)ccc3Cl)CC2)cc(OC)c1OC | 12 | 56* | ? | 1 | 3 | -2 | 88*
COc1ccccc1C(=O)Nc1nc2ccccc2s1 | -1 | 92* | 3 | 1 | 0 | -3 | 93*
O=C(NN1C(=O)C2C3C=CC(C4CC34)C2C1=O)c1ccc(Br)cc1 (stereo not given) | nt | 58* | 3 | -1 | 1 | -1 | 68*
O=C(Nc1nccs1)c1cc2c(s1)CCCCC2 | 0 | 64* | -2 | -2 | nt | ? | 72*
c1ccc(-c2cn3nc4c(nc3n2)CCCC4)cc1 | nt | 67* | -7 | -2 | nt | -1 | 37
COc1ccc(S(=O)(=O)N(C)C[C@H]2OCCCC[C@H](C)Oc3ccc(NC(=O)CCCN(C)C)cc3C(=O)N([C@@H](C)CO)C[C@H]2C)cc1 | 1 | nt | nt | nt | -1 | nt | nt
CO[C@H]1CN(C)C(=O)c2cc(NC(=O)C3CC3)ccc2OC[C@H](C)N(CC2CCOCC2)C[C@@H]1C | 1 | nt | nt | nt | -2 | nt | nt
N#C[C@H]1[C@H](c2ccccc2C2=CCCCC2)[C@H](CO)N1C(=O)CN1CCOCC1 | nt | nt | nt | nt | 0 | nt | nt
COc1ccc(Cc2cnc(N)s2)cc1 | nt | 77* | -6 | -3 | 1 | 0 | 11
Cc1noc(C)c1NC(=O)Nc1ccc2c(c1)C(=O)N([C@H](C)CO)C[C@H](C)[C@@H](CN(C)C(=O)Nc1ccccc1)OCCCC[C@@H](C)O2 | 2 | nt | nt | nt | -1 | nt | nt
CCOC(=O)C1(CCc2ccccc2)CCN(C(=O)CCn2cncn2)CC1 | nt | 81* | 11 | -4 | 1 | 0 | -48
Cc1csc(NC(=O)CCc2c(C)nc3cc(-c4ccc(Cl)cc4)nn3c2C)n1 | 1 | 50* | 9 | -4 | 0 | 5 | 59*
Cc1ccc(CCC(=O)Nc2ncc(Cc3cccc(Cl)c3Cl)s2)o1 | 0 | 53* | 3 | -6 | 1 | -1 | 89*
CSc1nc(-c2ccc(C)cc2)nc(C(Cl)Cl)n1 | nt | 1 | -3 | 0 | nt | 0 | nt
CCn1c(SCC(=O)Nc2cc(C)on2)nnc1-c1cccc(C)c1 | 6 | -47 | 11 | nt | 0 | 1 | nt
COc1ccc(C(=O)c2cc([N+](=O)[O-])ccc2N2CCOCC2)cc1 | nt | 83* | -6 | -4 | 1 | 0 | 80*
Cc1cc(/C=C2\SC(=S)N(C)C2=O)c(C)n1-c1ccc(O)cc1 | nt | 76* | -28 | -3 | 0 | 450* | 77*
COc1ccc(-c2ccc(=O)n(Cc3cc(=O)n4ccccc4n3)n2)cc1 | 0 | 66* | 7 | -2 | nt | -2 | 9
O=C(NCC(c1cccnc1)N1CCN(c2ccc(F)cc2)CC1)C1CCCCC1 (stereo not given) | 0 | 69* | -4 | -2 | nt | 70* | -13
